# Measurements from PubChem BioAssay.
# Results filed as inconclusive are left out. The source made the active and inactive calls. Unless noted, no stated cut-off is given here; in the data, active means inhibition above about 80%; inactive means the rest.
# Tests used:
# [1] = viability loss in pontine glioma line – cell-based, SU-DIPG-XVII, MIPE5.0, CellTiter-Glo, qHTS, dose response (AID 1347060; cut-off not given, nearly all actives have AC50 up to about 26 µM;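 further: cells exposed to compound for 48 hours before viability readout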); conditions: CellTiter-Glo ATP luminescence
# [2] = viability loss in pontine glioma line – cell-based, SU-DIPG-XIII, MIPE5.0, CellTiter-Glo, qHTS, dose response (AID 1347064; cut-off not given, nearly all actives have AC50 up to about 23 µM;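 further: cells exposed to compound for 48 hours before the viability read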); conditions: CellTiter-Glo ATP luminescence
# [3] = viability loss in pontine glioma line – cell-based, SU-DIPG-XXV, MIPE5.0, CellTiter-Glo, qHTS, dose response (AID 1347065; cut-off not given, nearly all actives have AC50 up to about 26 µM;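 further: cells exposed to compound for 48 hours before ATP readout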); conditions: CellTiter-Glo ATP luminescence
# [4] = JHH-DIPG-1 glioma cell viability, MIPE5.0 library, CellTiter-Glo luminescence, qHTS (AID 1347067; cut-off not given, nearly all actives have AC50 up to about 26 µM;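 further: cells exposed to compound for 48 hours before readout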); conditions: JHH-DIPG-1 glioma viability, CellTiter-Glo ATP luminescence
# [5] = growth inhibition of DIPG cells – cell-based, MIPE5.0 library, qHTS (AID 1347068; cut-off not given, nearly all actives have IC50 up to about 30 µM;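 further: cells exposed to compound for 48 hours before viability readout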); conditions: SU-DIPG-XXV viability
# [6] = viability loss with induced miR-34 in A549 – imaging, A549 dox-inducible miR-34, nuclei and caspase counts, primary screen (AID 1347080;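 active means compounds whose cell count with miR-34 switched on is under 0.7 times the count with it off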); conditions: A549 miR-34 inducible, Hoechst nuclei count, 48 h
# [7] = MELAS cybrid and Rieske KO viability enhancers – cell-based, MELAS cybrids, Rieske KO mouse fibroblasts, CellTiter-Glo, primary screen (AID 1508586;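 active means mean z-score across replicates of 1.96 or higher in either the MELAS or the Rieske mutant cell line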;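 further: z relative to plate mean and SD of compound and empty wells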); conditions: low glucose
# [8] = growth inhibition, single agent or in combination, cell-based, chromothripsis tumors, cisplatin or BGB combos (AID 1671449); conditions: LFS_MB_P medulloblastoma cells;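 further: cells exposed for 96 hours; 0% = vehicle DMSO and 100% = killing by high DMSO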
# [9] = growth inhibition, single agent and combos, cell-based, chromothripsis tumors, cisplatin or BGB combos (AID 1671450); conditions: HDN33 neuroblastoma cells, stronger effect = higher value;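 further: cells exposed to compound for four days; 0% = vehicle DMSO and 100% = cell killing by high DMSO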
# [10] = growth inhibition, single agents and combos, ICB984, cell-based, cisplatin or BGB combos, synergistic combos for chromothripsis tumors (AID 1671451; call rule not given here;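 further: cells exposed for 96 hours before readout; 0% = vehicle DMSO and 100% = killing by high DMSO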); conditions: ICB984 medulloblastoma cells, drug combinations, stronger effect = higher value
# [11] = growth inhibition, single agents and combos, LFS_MB_1R, cell-based, cisplatin or BGB combos, synergistic combos for chromothripsis tumors (AID 1671452); conditions: LFS_MB_1R medulloblastoma cells, stronger effect = higher value;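 further: cells exposed for 96 hours before readout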
# [12] = growth inhibition, single agents and combos, HTB85, cell-based, BGB or cisplatin IC20 combos, synergistic combos for chromothripsis tumors (AID 1671453); conditions: HTB85 osteosarcoma cells, drug combinations, stronger effect = higher value;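 further: cells exposed for 96 hours before readout; 0% = vehicle DMSO and 100% = high DMSO killing control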
# [13] = growth inhibition, single agents and combos, CRL2098, cell-based, BGB or cisplatin IC20 combos, synergistic combos for chromothripsis tumors (AID 1671454); conditions: CRL2098 osteosarcoma cells, drug combinations, stronger effect = higher value;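 further: cells exposed for 96 h before readout; 0% = vehicle DMSO and 100% = killing by high DMSO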
# [14] = growth inhibition, single agents and combos, HD-MB03, cell-based, BGB or cisplatin IC20 combos, synergistic combos for chromothripsis tumors (AID 1671455; in the data active means inhibition above about 83%;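 further: 0% = vehicle DMSO and 100% = high DMSO as cytotoxic control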); conditions: HD-MB03 medulloblastoma cells, stronger effect = higher value
# [15] = growth inhibition, single agents and combos, UWB1.289, cell-based, BGB or cisplatin combos, synergistic combos for chromothripsis tumors (AID 1671456); conditions: UWB1.289 ovarian carcinoma cells, stronger effect = higher value;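 further: cells exposed to compound for four days; 0% = vehicle DMSO and 100% = killing by high DMSO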
# [16] = growth inhibition, MDA-MB-436, cell-based, BGB or cisplatin combos, synergistic combos for chromothripsis tumors (AID 1671458; call rule not given here;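 further: cells exposed for 96 hours; 0% = vehicle DMSO and 100% = killing by high DMSO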); conditions: MDA-MB-436 breast carcinoma growth inhibition, drug combinations, stronger effect = higher value
# [17] = BT084 cell growth, single and combined drugs, ICGC_MB145, cisplatin and BGB IC40 combos (AID 1671461); conditions: BT084 medulloblastoma cells, drug combinations, stronger effect = higher value;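 further: cells exposed to drugs for 96 hours; 0% = vehicle DMSO and 100% = high DMSO full killing control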
# [18] = RCMB18 cell growth, single agent and combined, cisplatin and BGB IC40 combos (AID 1671462); conditions: RCMB18 medulloblastoma cells, stronger effect = higher value;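 further: cells exposed to compound for four days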
# [19] = CRL1545 cell growth, single agent and combined, cisplatin and BGB IC20 combos (AID 1671464); conditions: CRL1545 osteosarcoma cells, stronger effect = higher value;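 further: cells exposed to compound for 96 hours before readout; 0% = vehicle DMSO and 100% = high DMSO killing control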
# [20] = measured here: combination with BGB IC40, at 0.05 µM
# [21] = measured here: with BGB IC20 combination, at 0.5 µM
# [22] = measured here: with cisplatin IC20 combination, at 0.5 µM
# [23] = measured here: combination with cisplatin, at 0.5 µM
smiles,measurement,setting,value
CC(=O)Nc1ccc(C(=O)Nc2ccccc2N)cc1,AC50,[1],13.2 µM (active)
same,AC50,[2],9.34 µM (active)
same,AC50,[3],9.34 µM (active)
same,AC50,[4],10.5 µM (active)
same,IC50,[5],10.5 µM (active)
same,fold change,"[6]; stronger effect = lower value, cell number ratio, induced over uninduced",0.986 (inactive)
same,fold change,[6]; measured here: relative caspase fold change +Dox/-Dox,1.15
same,cell count,"[6]; measured here: total cells with miR-34 induction, stronger effect = lower value",4760
same,cell count,[6]; measured here: total cells without miR-34 induction,4820
same,z-score,"[7]; MELAS cybrid survival, CellTiter-Glo 48 h, stronger effect = higher value",-0.168 (inactive)
same,z-score,"[7]; Rieske KO mouse fibroblast survival, CellTiter-Glo 72 h",-0.712
same,inhibition,"[8]; at 0.5 µM, stronger effect = higher value",88.2% (active)
same,inhibition,"[8]; measured here: combination with BGB IC20, at 0.005 µM",-32.9%
same,inhibition,"[8]; measured here: combination with BGB IC40, at 0.005 µM",90.3%
same,inhibition,[8]; [20],-22.7%
same,inhibition,"[8]; measured here: combination with cisplatin, at 0.5 µM, stronger effect = higher value",113%
same,inhibition,"[8]; measured here: combination with cisplatin, at 5 µM, stronger effect = higher value",85.2%
same,inhibition,"[9]; BGB combo, at 5 µM",47.2%
same,inhibition,[9]; at 0.5 µM,8.49% (inactive)
same,inhibition,"[9]; cisplatin combo, at 5 µM",53.7%
same,inhibition,[9]; [21],4.99%
same,inhibition,[9]; [22],18.6%
same,inhibition,"[9]; single agent, at 5 µM",41.8%
same,inhibition,"[10]; BGB IC20 combo, at 0.005 µM",-11.5%
same,inhibition,"[10]; BGB IC40 combo, at 0.005 µM",-4.35%
same,inhibition,"[10]; BGB IC40 combo, at 0.05 µM",23.2%
same,inhibition,[10]; at 0.5 µM,-24.7% (inactive)
same,inhibition,"[10]; cisplatin combo, at 0.05 µM",19.5%
same,inhibition,"[10]; cisplatin combo, at 0.5 µM",-38.2%
same,inhibition,"[10]; cisplatin combo, at 5 µM",-5.64%
same,inhibition,"[10]; measured here: 5 uM single agent, at 5 µM",-13.9%
same,inhibition,[11]; at 0.5 µM,-13.9% (inactive)
same,inhibition,[11]; [20],-36.6%
same,inhibition,[11]; [23],-17.4%
same,inhibition,"[11]; measured here: combination with cisplatin, at 5 µM",75.4%
same,inhibition,[12]; at 0.5 µM,3.06% (inactive)
same,inhibition,"[12]; measured here: with BGB IC20, at 0.5 µM",23.1%
same,inhibition,"[12]; measured here: with BGB IC20, at 5 µM",53.4%
same,inhibition,"[12]; measured here: with cisplatin IC20, at 0.5 µM",-11.1%
same,inhibition,"[12]; measured here: with cisplatin IC20, at 5 µM",56.6%
same,inhibition,"[12]; single agent, at 5 µM",37.1%
same,inhibition,[13]; at 0.5 µM,-31.5% (inactive)
same,inhibition,"[13]; measured here: combination with BGB at IC20, at 0.5 µM",-48.1%
same,inhibition,"[13]; measured here: combination with cisplatin at IC20, at 0.5 µM",-8.49%
same,inhibition,[14]; at 0.5 µM,-2.82% (inactive)
same,inhibition,"[14]; measured here: combo with BGB at IC20, at 0.5 µM",-7.4%
same,inhibition,"[14]; measured here: combo with cisplatin at IC20, at 0.5 µM",-4.11%
same,inhibition,[15]; at 0.5 µM,0.73% (inactive)
same,inhibition,"[15]; measured here: inhibition with BGB combination, at 0.05 µM",-12.2%
same,inhibition,"[15]; measured here: inhibition with cisplatin combination, at 0.05 µM",-6.67%
same,inhibition,[16]; at 0.5 µM,-2.64% (inactive)
same,inhibition,"[16]; measured here: BGB combination, at 0.5 µM",6.02%
same,inhibition,"[16]; measured here: BGB combination, at 5 µM",12.4%
same,inhibition,"[16]; measured here: cisplatin combination, at 0.5 µM",-26.9%
same,inhibition,"[16]; measured here: cisplatin combination, at 5 µM",14.4%
same,inhibition,[17]; at 0.5 µM,25.3% (inactive)
same,inhibition,"[17]; cisplatin combination, at 0.5 µM",14.2%
same,inhibition,"[17]; cisplatin combination, at 5 µM",63.9%
same,inhibition,"[17]; measured here: BGB IC40 combination 0.05 uM, at 0.05 µM",-33.4%
same,inhibition,"[17]; single agent, at 5 µM",40.7%
same,inhibition,[18]; at 0.5 µM,16.2% (inactive)
same,inhibition,"[18]; cisplatin combo, at 5 µM",82.6%
same,inhibition,"[18]; measured here: BGB IC40 combination, at 0.05 µM",-4.7%
same,inhibition,[18]; [23],20.8%
same,inhibition,"[18]; single agent, at 5 µM",47.6%
same,inhibition,[19]; at 0.5 µM,35.2% (inactive)
same,inhibition,[19]; [21],11.6%
same,inhibition,[19]; [22],46.2%
same,inhibition,"[19]; single agent, at 0.05 µM",-7.31%
same,inhibition,"[19]; single agent, at 5 µM",44%
